From PubChem BioAssay (NCI)
The panel holds about 79,000 compounds, 15% with a hit somewhere; the sample as a whole holds those more often. Active and inactive are the calls of the source. Cut-off read from the data, not from the text of the source: active = growth inhibition above about 70%; inactive = the rest.

Test: NCI Yeast Anticancer Drug Screen. Data for the rad50 strain (AID 155);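 note: 0% = growth of vehicle-only cultures of the same strain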
Conditions: S. cerevisiae rad50 strain growth inhibition; at 50.0 µM; stronger effect = higher value
How it was run: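 DNA repair mutant yeast, compound exposure, growth read-out; inhibition is taken relative to vehicle.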

Row | SMILES | growth inhibition
1 | CC(C)=CCC(C)C | -12.1% (inactive)
2 | COc1ccc(/C=C\c2cc(OC)c(OC)c(OC)c2)cc1OC(=O)CC(N)C(=O)O (configuration not stated) | -19.6% (inactive)
3 | Cc1ccc(S(=O)(=O)CCC(=O)c2ccc([N+](=O)[O-])cc2)cc1 | 9.35% (inactive)
4 | CC1CCC(C(=O)O)CC1 (configuration not stated) | -16.9% (inactive)
5 | COc1ccc(C)c2c1CCCC2 | -8.6% (inactive)
6 | O=C(N/C(=C\c1ccccc1)C1Nc2ccccc2C(=O)O1)c1ccccc1 (configuration not stated) | -6.8% (inactive)
7 | Nc1cc(Br)cc2c1-c1ccc(Br)cc1C2=O | 15.1% (inactive)

Test: NCI Yeast Anticancer Drug Screen. Data for the mec2-1 strain (AID 157)
Conditions: S. cerevisiae mec2-1 strain, at 50.0 µM, stronger effect = higher value
How it was run: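 Yeast mec2-1 mutant treated with compound. Readout: growth inhibition vs vehicle controls.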

Row | SMILES | growth inhibition
8 | O=C1c2cccc([N+](=O)[O-])c2C(=O)c2cccc(Cl)c21 | 9.35% (inactive)
9 | CCOC(=O)C(Cc1ccc(Cl)cc1)(Cc1ccc(Cl)cc1)C(=O)OCC | -30.4% (inactive)
10 | Cc1cc(Cl)ccc1NC(=O)/C(=N\NC(C)(C)C)C(C#N)c1nc(-c2ccc([N+](=O)[O-])cc2)cs1 (configuration not stated) | 8.95% (inactive)
11 | COC(=O)CCc1ccc(NC(=O)OC)cc1 | 20.3% (inactive)
12 | CC/C(C)=N/NC(=O)c1ccc([N+](=O)[O-])cc1 | 12% (inactive)
13 | COc1cnnc2ccccc12 | 3.2% (inactive)
14 | CC/C(C)=N/NS(C)(=O)=O | -7.55% (inactive)
15 | CNn1c(C)n[nH]c1=O | -15.8% (inactive)
16 | O=C(NN1C(=O)C(Cl)C1c1ccccc1Cl)c1ccccc1O (configuration not stated) | -35.9% (inactive)
17 | c1ccc2cc(N3CCOCC3)ccc2c1 | -27.4% (inactive)
18 | CC(=O)OCC1C(=O)OCC1C(=O)N1Cc2cc3ccccc3nc2C1 (configuration not stated) | -1.55% (inactive)
19 | Clc1ccc(C2=CSC3=NCCN23)cc1 | -1.4% (inactive)
20 | C=C(C)C(C)(C)n1[nH]c(=O)n(-c2ccccc2)c1=O | -0.05% (inactive)
21 | CN1CCN(S(=O)(=O)C(c2ccccc2)C2(O)CCCCC2)CC1 (configuration not stated) | 10.2% (inactive)
22 | COc1ccc(NC(=O)C(=O)Cc2nc3ccc([N+](=O)[O-])cc3[nH]c2=O)c(OC)c1 | 14.7% (inactive)
23 | COc1cc(NC(=O)CCN2CCOCC2)c2ncccc2c1 | 3.6% (inactive)
24 | CSC(C1c2ccccc2N(C)C2=NC(=O)N(C)C(=O)C21Cl)S(=O)(=O)c1ccc(C)cc1 (configuration not stated) | 12.2% (inactive)
25 | COc1ccc2nc(NC(=O)C(=O)C(C#N)c3ccc(CC#N)cc3)sc2c1 (configuration not stated) | 11.4% (inactive)
26 | O=C(c1cccc(Cl)c1)c1cccc2ccccc12 | 5.6% (inactive)
27 | CN=C1N[N+]2=CCCCC2S1 (configuration not stated) | 3.35% (inactive)

Row | SMILES | growth inhibition
28 | CC(=O)NC1=NC(=O)/C(=C/Cc2cccs2)N1C | 16.1% (inactive)
29 | CC(=O)[C@H]1CC[C@H]2[C@@H]3CC[C@H]4C[C@@H](OC(c5ccccc5)(c5ccccc5)c5ccccc5)CC[C@]4(C)[C@H]3CC[C@]12C | 11.8% (inactive)
30 | Cc1nn(C(=O)c2ccccn2)c(-c2ccccc2)c1N=Nc1ccc(S(=O)(=O)Nc2ncccn2)cc1 | -6% (inactive)
31 | c1ccc(-c2nc3c(N4CCOCC4)ncnc3o2)cc1 | -4.65% (inactive)
32 | CC(=O)Nc1cc(F)c(N=Nc2ccc([N+](=O)[O-])cc2)c(F)c1 | -3.45% (inactive)
33 | CCCCCCCCCCOc1ccc(OCCCCCCCCC)cc1 | -15.8% (inactive)
34 | O=C1OC2=C(CCCCC2)C(N2CCCCC2)C12SCCCS2 (configuration not stated) | -6.2% (inactive)
35 | O=C(CSSCC(=O)Nc1ccccc1O)Nc1ccccc1O | -8.15% (inactive)
36 | COc1ccc(/C=C2/C[N+](C)(C)C/C(=C/c3ccc(OC)cc3)C2=O)cc1 | 11.8% (inactive)
37 | Nc1nc2c(C(=O)c3ccco3)nnn2c2cccc(Cl)c12 | -2.7% (inactive)
38 | Nc1cc(S(=O)(=O)O)nc(N)[n+]1[O-] | -1.8% (inactive)
39 | c1cc(CCc2ccncc2)ccn1 | -16.1% (inactive)
40 | CN(C)CCn1c(CO)nc2c1c(=O)n(C)c(=O)n2C | 12.2% (inactive)
41 | CC(C)=CCC(C)C | 3.85% (inactive)
42 | COc1ccc(/C=C\c2cc(OC)c(OC)c(OC)c2)cc1OC(=O)CC(N)C(=O)O (configuration not stated) | -10.3% (inactive)
43 | Cc1ccc(S(=O)(=O)CCC(=O)c2ccc([N+](=O)[O-])cc2)cc1 | 20.1% (inactive)
44 | CC1CCC(C(=O)O)CC1 (configuration not stated) | -9% (inactive)
45 | COc1ccc(C)c2c1CCCC2 | 9.75% (inactive)
46 | O=C(N/C(=C\c1ccccc1)C1Nc2ccccc2C(=O)O1)c1ccccc1 (configuration not stated) | 2.95% (inactive)
47 | Nc1cc(Br)cc2c1-c1ccc(Br)cc1C2=O | -10.6% (inactive)

Test: NCI Yeast Anticancer Drug Screen. Data for the sgs1 mgt1 strain (AID 161);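 note: 0% = growth of cultures given vehicle only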
Conditions: S. cerevisiae sgs1 mgt1 strain, at 50.0 µM, stronger effect = higher value
How it was run: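 Mutant yeast exposed to compound; growth scored against vehicle-only wells.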

Row | SMILES | growth inhibition
48 | O=C1c2cccc([N+](=O)[O-])c2C(=O)c2cccc(Cl)c21 | -4.15% (inactive)
49 | CCOC(=O)C(Cc1ccc(Cl)cc1)(Cc1ccc(Cl)cc1)C(=O)OCC | -18% (inactive)
50 | Cc1cc(Cl)ccc1NC(=O)/C(=N\NC(C)(C)C)C(C#N)c1nc(-c2ccc([N+](=O)[O-])cc2)cs1 (configuration not stated) | 3.85% (inactive)
51 | COC(=O)CCc1ccc(NC(=O)OC)cc1 | 10.9% (inactive)
52 | CC/C(C)=N/NC(=O)c1ccc([N+](=O)[O-])cc1 | 20.8% (inactive)
53 | COc1cnnc2ccccc12 | 4.6% (inactive)
54 | CC/C(C)=N/NS(C)(=O)=O | -0.35% (inactive)
55 | CNn1c(C)n[nH]c1=O | 10.4% (inactive)
56 | O=C(NN1C(=O)C(Cl)C1c1ccccc1Cl)c1ccccc1O (configuration not stated) | -49.1% (inactive)
57 | c1ccc2cc(N3CCOCC3)ccc2c1 | -7.3% (inactive)
58 | CC(=O)OCC1C(=O)OCC1C(=O)N1Cc2cc3ccccc3nc2C1 (configuration not stated) | 13.7% (inactive)
59 | Clc1ccc(C2=CSC3=NCCN23)cc1 | -9.55% (inactive)
60 | C=C(C)C(C)(C)n1[nH]c(=O)n(-c2ccccc2)c1=O | -0.3% (inactive)
61 | CN1CCN(S(=O)(=O)C(c2ccccc2)C2(O)CCCCC2)CC1 (configuration not stated) | 9.05% (inactive)
62 | COc1ccc(NC(=O)C(=O)Cc2nc3ccc([N+](=O)[O-])cc3[nH]c2=O)c(OC)c1 | -3.7% (inactive)
63 | COc1cc(NC(=O)CCN2CCOCC2)c2ncccc2c1 | 12.8% (inactive)
64 | CSC(C1c2ccccc2N(C)C2=NC(=O)N(C)C(=O)C21Cl)S(=O)(=O)c1ccc(C)cc1 (configuration not stated) | 27.4% (inactive)
65 | COc1ccc2nc(NC(=O)C(=O)C(C#N)c3ccc(CC#N)cc3)sc2c1 (configuration not stated) | 4.5% (inactive)
66 | O=C(c1cccc(Cl)c1)c1cccc2ccccc12 | 19.6% (inactive)
67 | CN=C1N[N+]2=CCCCC2S1 (configuration not stated) | 19.7% (inactive)

Row | SMILES | growth inhibition
68 | CC(=O)NC1=NC(=O)/C(=C/Cc2cccs2)N1C | 1.55% (inactive)
69 | CC(=O)[C@H]1CC[C@H]2[C@@H]3CC[C@H]4C[C@@H](OC(c5ccccc5)(c5ccccc5)c5ccccc5)CC[C@]4(C)[C@H]3CC[C@]12C | 0.95% (inactive)
70 | Cc1nn(C(=O)c2ccccn2)c(-c2ccccc2)c1N=Nc1ccc(S(=O)(=O)Nc2ncccn2)cc1 | 17.9% (inactive)
71 | c1ccc(-c2nc3c(N4CCOCC4)ncnc3o2)cc1 | 7.95% (inactive)
72 | CC(=O)Nc1cc(F)c(N=Nc2ccc([N+](=O)[O-])cc2)c(F)c1 | 22.1% (inactive)
73 | CCCCCCCCCCOc1ccc(OCCCCCCCCC)cc1 | 12.9% (inactive)
74 | O=C1OC2=C(CCCCC2)C(N2CCCCC2)C12SCCCS2 (configuration not stated) | -5.2% (inactive)
75 | O=C(CSSCC(=O)Nc1ccccc1O)Nc1ccccc1O | -11.7% (inactive)
76 | COc1ccc(/C=C2/C[N+](C)(C)C/C(=C/c3ccc(OC)cc3)C2=O)cc1 | -7.15% (inactive)
77 | Nc1nc2c(C(=O)c3ccco3)nnn2c2cccc(Cl)c12 | 11.6% (inactive)
78 | Nc1cc(S(=O)(=O)O)nc(N)[n+]1[O-] | 1.9% (inactive)
79 | c1cc(CCc2ccncc2)ccn1 | 2.5% (inactive)
80 | CN(C)CCn1c(CO)nc2c1c(=O)n(C)c(=O)n2C | -21.4% (inactive)
81 | CC(C)=CCC(C)C | 6.85% (inactive)
82 | COc1ccc(/C=C\c2cc(OC)c(OC)c(OC)c2)cc1OC(=O)CC(N)C(=O)O (configuration not stated) | -8.65% (inactive)
83 | Cc1ccc(S(=O)(=O)CCC(=O)c2ccc([N+](=O)[O-])cc2)cc1 | 14.8% (inactive)
84 | CC1CCC(C(=O)O)CC1 (configuration not stated) | -2% (inactive)
85 | COc1ccc(C)c2c1CCCC2 | -5.05% (inactive)
86 | O=C(N/C(=C\c1ccccc1)C1Nc2ccccc2C(=O)O1)c1ccccc1 (configuration not stated) | -19.6% (inactive)
87 | Nc1cc(Br)cc2c1-c1ccc(Br)cc1C2=O | 1.35% (inactive)
